Assay results reported in PubChem BioAssay (NCI).
The panel holds about 79,000 compounds, 15% with a hit somewhere; the sample as a whole holds those more often. Unmarked numbers belong to inactive results. Activity calls are given as the source filed them. Rule as the data show it: active = growth inhibition above about 70%; inactive = the rest.

What was measured:
[1] = NCI Yeast Anticancer Drug Screen. Data for the rad50 strain (AID 155);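 also: 0% = growth of vehicle-only cultures of the same strain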; conditions: S. cerevisiae rad50 strain growth inhibition, active compounds read high
Outline: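 Yeast carrying a defined DNA repair defect were exposed to test compounds, and growth was compared with vehicle-treated controls to give percent inhibition.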

[2] = NCI Yeast Anticancer Drug Screen. Data for the mec2-1 strain (AID 157); conditions: S. cerevisiae mec2-1 strain, active compounds read high
Outline: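 Each compound was tested on mec2-1 yeast, a strain altered in DNA damage repair or cell cycle control. Growth inhibition is reported relative to vehicle.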

[3] = NCI Yeast Anticancer Drug Screen. Data for the sgs1 mgt1 strain (AID 161);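 also: 0% = growth of cultures given vehicle only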; conditions: S. cerevisiae sgs1 mgt1 strain, active compounds read high
Outline: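 Read-out: growth inhibition vs vehicle controls. Cells: mutant yeast strain deficient in DNA damage repair.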

[4] = NCI Yeast Anticancer Drug Screen. Data for the cln2 rad14 strain (AID 165);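 also: 0% = growth equal to vehicle treated cultures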; conditions: S. cerevisiae cln2 rad14 strain, active compounds read high
Outline: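 Test compounds were added to cln2 rad14 yeast cultures; inhibition of growth was then determined by comparison with vehicle treatment.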

[5] = NCI Yeast Anticancer Drug Screen. Data for the bub3 strain (AID 167); conditions: S. cerevisiae bub3 mutant strain, active compounds read high
Outline: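 Compounds were applied to a genetically altered yeast strain carrying a cell-cycle control defect. Growth inhibition was scored against vehicle-treated controls.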

[6] = NCI Yeast Anticancer Drug Screen. Data for the mlh1 rad18 strain (AID 175); conditions: S. cerevisiae mlh1 rad18 strain growth inhibition, active compounds read high
Outline: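 Inhibition values reflect reduced growth of mutant yeast versus vehicle-treated controls following compound exposure; the mutations affect DNA damage repair.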

[7] = at 5.0 µM (retest, dose inferred, filed as 0.5)
[8] = at 50.0 µM (retest, dose inferred, filed as 5.0)

Structure (SMILES)	growth inhibition [1, 7]	growth inhibition [1, 8]	growth inhibition ([1]; at 50.0 µM)	growth inhibition [2, 7]	growth inhibition [2, 8]	growth inhibition ([2]; at 50.0 µM)	growth inhibition [3, 7]	growth inhibition [3, 8]	growth inhibition ([3]; at 50.0 µM)	growth inhibition [4, 7]	growth inhibition [4, 8]	growth inhibition ([4]; at 50.0 µM)	growth inhibition [5, 7]	growth inhibition [5, 8]	growth inhibition ([5]; at 50.0 µM)	growth inhibition [6, 7]	growth inhibition [6, 8]	growth inhibition ([6]; at 50.0 µM)
COC1=Nc2ccccc2/C=C\c2ccccc21	-136%	-77%	78.5% (active)	-50%	-57%	82.2% (active)	-67%	-53%	67.7%	-49%	-60%	25.2%	-62%	-85%	43.7%	-124%	-118%	69.5%
O=[N+]([O-])c1ccc(/C=N/NC2=CS(=O)(=O)C=C2)cc1	0%	17%	0.8%	-2%	0%	2.45%	-5%	1%	8.4%	-2%	0%	38%	-4%	5%	16.7%	-4%	2%	1.1%
CC1=C/C(=C(/c2ccc(O)c(C)c2)c2ccccc2C(=O)O)C=CC1=O	-13%	99% (active)	99% (active)	-3%	99% (active)	99.5% (active)	-9%	99% (active)	99.1% (active)	-28%	98% (active)	99.1% (active)	-8%	99% (active)	99.2% (active)	6%	99% (active)	99% (active)
CC1=C[P+](c2ccccc2)(c2ccccc2)C=C(c2ccccc2)O1	51%	94% (active)	84.5% (active)	24%	98% (active)	88.1% (active)	25%	94% (active)	87.4% (active)	42%	89% (active)	84.8% (active)	64%	97% (active)	90.4% (active)	34%	93% (active)	89% (active)
O=[N+]([O-])/C=C/C=C/c1ccco1	-1%	98% (active)	99.6% (active)	3%	99% (active)	64.2%	6%	94% (active)	97.2% (active)	2%	99% (active)	99.1% (active)	7%	98% (active)	99.1% (active)	-5%	98% (active)	95.8% (active)
Cc1ccc(S(=O)(=O)OCC2OC(c3ccccc3)OC3C(CO)OC(c4ccccc4)OC23)cc1 (configuration not stated)	-1%	-6%	16.7%	0%	-5%	50.5%	-3%	-6%	11.3%	4%	-10%	16.2%	0%	-5%	-0.65%	0%	-6%	60.5%
CN1C(=O)OC(C)(c2ccccc2)C1=O (configuration not stated)	-3%	4%	-14.7%	-2%	-3%	-1.1%	-2%	0%	-13.6%	2%	-1%	78% (active)	2%	-7%	-11.8%	0%	8%	-2.55%
C=C1C[C@H]2C=Nc3cc(OCCCOc4cc5c(cc4OC)C(=O)N4CC(=C)C[C@H]4C=N5)c(OC)cc3C(=O)N2C1	92% (active)	95% (active)	98.3% (active)	94% (active)	97% (active)	98.7% (active)	88% (active)	94% (active)	97.7% (active)	92% (active)	97% (active)	98.3% (active)	86% (active)	95% (active)	98.6% (active)	92% (active)	95% (active)	98.7% (active)
O=C(Nc1ccc(S(=O)(=O)NC2CCCCC2)cc1)OC1CCCCCCC1	69%	74% (active)	72% (active)	99% (active)	81% (active)	53.2%	72% (active)	40%	77.6% (active)	12%	75% (active)	75% (active)	92% (active)	79% (active)	67%	90% (active)	58%	76.7% (active)
